Assay [1] in a line: ATG_CRE_CIS: Attagene CIS-FACTORIAL HepG2 Assay for human cAMP Responsive Element (CRE) binding protein 3 (AID 2282926). As to conditions: HepG2 CRE cis-reporter, Attagene multiplexed mRNA; actives raise or lower the signal. The method in brief:
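Multiplexed transcription-unit reporters transfected into HepG2; 24 h dosing; RT-PCR/capillary electrophoresis fluorescence read-out; bidirectional fit vs DMSO.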

Assay [2] has as its target CCAAT/enhancer-binding protein beta (Homo sapiens) (UniProt P17676). Nature of the assay: ATG_C_EBP_CIS: Attagene CIS-FACTORIAL HepG2 Assay for human CCAAT/Enhancer Binding Protein (C/EBP) beta (AID 2282927). As to conditions: HepG2 Attagene cis-factorial transcription factor reporter; actives raise or lower the signal. The gist of the method:
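HepG2 transiently transfected with multiplexed reporter units under cis-regulatory promoters reporting endogenous C/EBPb activity. After 24 h exposure, reporter mRNA assayed by RT-PCR, fluorescent labelling, HpaI digestion and capillary electrophoresis; bidirectional fitting versus DMSO.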

The nature of assay [3]: ATG_CMV_CIS: Attagene CIS-FACTORIAL HepG2 Assay for human CMV (Internal Marker) (AID 2282928).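 Note: endpoint acts as a background internal control marker rather than a target.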 As to conditions: HepG2 CMV promoter reporter, transcription factor profiling; actives raise or lower the signal. The method in brief:
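CMV internal-marker background readout in transiently transfected HepG2 cells bearing cis-regulated reporter units. Reporter mRNA is measured 24 h after dosing by RT-PCR and capillary electrophoresis, with bidirectional fitting against DMSO.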

Assay [4] is described as follows: ATG_DR4_LXR_CIS: Attagene CIS-FACTORIAL HepG2 Assay for human Liver X Receptor (LXR), DR4 submotif (AID 2282929). As to conditions: HepG2 Attagene DR4 cis-reporter, mRNA transcription; actives raise or lower the signal. The method in brief: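 After transient transfection with multiplexed cis-promoter reporter units, HepG2 cells received test chemicals for 24 h. Reporter mRNA induction, detected by fluorescence after RT-PCR and capillary electrophoresis, was scored relative to DMSO.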

Assay [5] addresses Aryl hydrocarbon receptor (Homo sapiens) (UniProt P35869). As to the kind of experiment: ATG_Ahr_CIS: Attagene CIS-FACTORIAL HepG2 Assay for human Aryl Hydrocarbon Receptor (Ahr) (AID 2282930). As to conditions: HepG2 AhR cis-factorial reporter transcription; actives raise or lower the signal. The method in brief:
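HepG2 cells transiently transfected with cis-element-driven multiplexed reporter units; endogenous AhR activity read as reporter mRNA 24 h after dosing, via RT-PCR, 6-FAM labelling, HpaI digestion and capillary electrophoresis. Bidirectional fit relative to DMSO.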

Assay [6] in a line: ATG_AP_1_CIS: Attagene CIS-FACTORIAL HepG2 Assay for human Activator Protein 1 (AP-1) (AID 2282931). Particulars: HepG2 Attagene cis-factorial AP-1 reporter mRNA; actives raise or lower the signal. The gist of the method:
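After 24 h incubation with test chemical, RNA from transfected HepG2 cells was reverse-transcribed, amplified, fluorescently labelled and digested before capillary electrophoresis. Reporters were driven by cis-regulatory promoters; activity fitted bidirectionally versus DMSO.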

Assay [7] can be described thus: ATG_AP_2_CIS: Attagene CIS-FACTORIAL HepG2 Assay for human Activator Protein 2 (AP-2) (AID 2282932). Particulars: HepG2 AP-2 cis-reporter, Attagene transcription factor profiling; actives raise or lower the signal. The gist of the method:
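Multiplexed mRNA reporter assay in HepG2: cis-regulated units report endogenous factor activity after 24 h treatment. Fluorescence from capillary electrophoresis of RT-PCR products gives the signal, with DMSO as baseline.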

A short description of assay [8]: ATG_BRE_CIS: Attagene CIS-FACTORIAL HepG2 Assay for human Bone Morphogenetic Protein (BMP) Response Element (BRE) (AID 2282933). Particulars: HepG2 BMP response element reporter, Attagene transcription factor profiling; actives raise or lower the signal. The gist of the method: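 After a 24 h chemical treatment, transiently transfected HepG2 cells were lysed for RNA; reporter transcripts were quantified by fluorescent RT-PCR and capillary electrophoresis, normalised to DMSO.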

Assay [9] has as its target Retinoic acid receptor alpha (Homo sapiens) (UniProt P10276). As to the kind of experiment: ATG_DR5_RAR_CIS: Attagene CIS-FACTORIAL HepG2 Assay for human Retinoic Acid Receptor Alpha (RARE), DR5 submotif (AID 2282934).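 For AC50: reporter responds to endogenous RAR alpha beta and gamma in HepG2 not RARA alone.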 As to conditions: HepG2 Attagene cis-factorial RARE DR5 reporter, mRNA; actives raise or lower the signal. The gist of the method: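 HepG2 cells transiently transfected with multiplexed reporter units; DR5 cis-element drives reporter through endogenous transcription factors. After 24 h dosing, reporter mRNA quantified by RT-PCR, fluorescent labeling, HpaI digestion and capillary electrophoresis; bidirectional fitting versus DMSO.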

For assay [10], the target named is Transcription factor E2F1 (Homo sapiens) (UniProt Q01094). Nature of the assay: ATG_E2F_CIS: Attagene CIS-FACTORIAL HepG2 Assay for human E2F Transcription Factor 1 (AID 2282935). Particulars: HepG2 Attagene cis-reporter, E2F reporter RNA transcripts; actives raise or lower the signal. The method in brief:
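Measures reporter transcript levels via RT-PCR with capillary electrophoresis detection in HepG2 cells harboring cis-regulated reporter units; 24 h post-dose; bidirectional curve fitting with DMSO as baseline.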

Assay [11] is described as follows: ATG_E_Box_CIS: Attagene CIS-FACTORIAL HepG2 Assay for human Enhancer Box (E-box) (AID 2282936). As to conditions: HepG2 E-box cis-reporter transcription, actives raise or lower the signal. The gist of the method:
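First, HepG2 cells receive multiple cis-regulated reporter constructs by transient transfection. Next, chemicals are applied for 24 h. Finally, reporter mRNA is quantified via RT-PCR and capillary electrophoresis, with DMSO as baseline.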

SMILES strings stand for the structures. Values joined by “and” are separate entries in the source; they are usually repeats but may differ in a detail not shown here. Equal values may be shown once. A structure can be active in one record and inactive in another. Active and inactive are the calls of the source. Rule for the calls: active = hit-call score of the fitted dose curve at least 0.9, where 1 is the maximum; inactive = score below 0.9.

The source of these data is PubChem BioAssay (EPA / NIEHS).

The AC50 is the concentration giving half of the maximal activity seen.

Sequence of CCAAT/enhancer-binding protein beta (Homo sapiens) (P17676 whole entry, looked up): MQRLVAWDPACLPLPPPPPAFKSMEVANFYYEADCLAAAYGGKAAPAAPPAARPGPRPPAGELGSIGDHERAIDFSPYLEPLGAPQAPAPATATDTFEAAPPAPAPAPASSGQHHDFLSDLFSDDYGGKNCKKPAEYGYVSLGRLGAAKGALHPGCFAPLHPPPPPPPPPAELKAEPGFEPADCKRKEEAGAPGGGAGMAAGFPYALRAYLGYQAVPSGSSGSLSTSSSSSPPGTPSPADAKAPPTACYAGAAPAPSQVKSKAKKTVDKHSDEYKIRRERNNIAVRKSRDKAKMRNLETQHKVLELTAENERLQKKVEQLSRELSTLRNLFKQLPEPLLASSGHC
Sequence of Transcription factor E2F1 (Homo sapiens) (Q01094 whole entry, looked up): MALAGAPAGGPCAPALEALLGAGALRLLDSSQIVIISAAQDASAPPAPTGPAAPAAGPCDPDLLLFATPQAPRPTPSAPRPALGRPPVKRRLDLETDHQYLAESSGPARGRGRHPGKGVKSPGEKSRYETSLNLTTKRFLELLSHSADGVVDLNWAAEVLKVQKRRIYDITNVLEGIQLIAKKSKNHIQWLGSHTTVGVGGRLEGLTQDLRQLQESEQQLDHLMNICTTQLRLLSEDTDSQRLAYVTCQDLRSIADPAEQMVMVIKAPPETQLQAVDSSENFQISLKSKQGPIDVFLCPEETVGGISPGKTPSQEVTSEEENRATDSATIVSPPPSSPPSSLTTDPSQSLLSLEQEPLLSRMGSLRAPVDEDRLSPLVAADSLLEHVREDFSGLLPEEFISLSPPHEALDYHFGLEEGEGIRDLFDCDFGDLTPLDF
Sequence of Aryl hydrocarbon receptor (Homo sapiens) (P35869 whole entry, looked up): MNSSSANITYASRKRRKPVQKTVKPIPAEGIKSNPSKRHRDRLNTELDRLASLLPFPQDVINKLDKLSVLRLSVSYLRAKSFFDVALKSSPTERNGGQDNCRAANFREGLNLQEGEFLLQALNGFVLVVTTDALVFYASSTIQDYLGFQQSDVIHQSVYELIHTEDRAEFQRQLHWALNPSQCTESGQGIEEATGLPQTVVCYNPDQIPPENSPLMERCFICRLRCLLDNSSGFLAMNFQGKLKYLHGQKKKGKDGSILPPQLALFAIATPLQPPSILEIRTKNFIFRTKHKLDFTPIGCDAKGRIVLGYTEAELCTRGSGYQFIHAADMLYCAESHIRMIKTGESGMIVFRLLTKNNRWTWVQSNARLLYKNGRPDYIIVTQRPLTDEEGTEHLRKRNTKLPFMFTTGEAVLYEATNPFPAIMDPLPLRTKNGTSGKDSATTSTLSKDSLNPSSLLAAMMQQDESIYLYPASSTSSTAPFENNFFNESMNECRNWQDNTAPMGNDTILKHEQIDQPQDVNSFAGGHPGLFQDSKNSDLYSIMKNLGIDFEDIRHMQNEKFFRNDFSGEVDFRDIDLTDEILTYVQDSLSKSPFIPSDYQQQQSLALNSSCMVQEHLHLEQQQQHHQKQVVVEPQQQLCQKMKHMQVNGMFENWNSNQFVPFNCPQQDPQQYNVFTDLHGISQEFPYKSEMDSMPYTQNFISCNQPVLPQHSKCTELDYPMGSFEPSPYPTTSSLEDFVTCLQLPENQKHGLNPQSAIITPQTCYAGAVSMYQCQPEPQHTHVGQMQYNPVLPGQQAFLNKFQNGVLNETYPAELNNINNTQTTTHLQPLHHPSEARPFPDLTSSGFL
Sequence of Retinoic acid receptor alpha (Homo sapiens) (P10276 whole entry, looked up): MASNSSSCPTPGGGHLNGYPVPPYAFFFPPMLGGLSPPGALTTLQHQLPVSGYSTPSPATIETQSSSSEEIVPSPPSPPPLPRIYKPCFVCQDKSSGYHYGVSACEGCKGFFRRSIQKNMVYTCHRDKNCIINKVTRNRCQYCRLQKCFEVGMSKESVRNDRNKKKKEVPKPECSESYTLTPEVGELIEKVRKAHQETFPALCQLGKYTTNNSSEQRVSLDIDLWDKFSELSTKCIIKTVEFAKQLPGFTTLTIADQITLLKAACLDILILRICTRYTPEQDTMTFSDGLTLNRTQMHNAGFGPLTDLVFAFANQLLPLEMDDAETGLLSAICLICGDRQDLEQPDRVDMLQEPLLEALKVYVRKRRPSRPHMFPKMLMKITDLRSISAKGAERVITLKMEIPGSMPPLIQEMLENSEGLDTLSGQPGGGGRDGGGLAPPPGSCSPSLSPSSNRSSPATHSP

In the case of `N#Cc1ccccc1Cl`, the call in assay [1], in [2], in assay [3], in assay [4], in assay [5] and in [6] was inactive. The compound was called inactive in [7], in assay [8], in assay [9], in assay [10] and in assay [11].

On to `Nc1ccc(N)cc1`, for which the figures for the concentration at half-maximal activity (AC50) in assay [1], in assay [3] and in assay [4] were 11.7 µM (active), 24.3 µM (active) and 44.6 µM (active), respectively. For the same compound, the call in assay [1], in assay [3], in assay [4], in [7], in assay [8] and in [11] was inactive.

Consider `Cc1cc(C(C)(C)c2ccc(O)c(C)c2)ccc1O`, for which the AC50 was 21.8 µM (active) in assay [1]; 89.3 µM (active) in [3]; 12.1 µM (active) in [4]; 89000 nM (active) in assay [5]; 83.9 µM (active) in assay [6]; 21.5 µM (active) in assay [9]. The outcome in [2], in [7], in assay [8], in [10] and in [11] was inactive.

Take `CCCCOC(=O)COC(=O)c1ccccc1C(=O)OCCCC`: the compound was called inactive in [1], in assay [2], in assay [3], in [4], in assay [5] and in assay [6]. For the same compound, the compound was classed as inactive in assay [7], in assay [8], in [9], in assay [10] and in assay [11].

For the compound `CC(C)[N+](=O)[O-]`, the call in assay [1], in assay [2], in assay [3], in [4], in [5] and in [6] was inactive. Further, the outcome in [7], in assay [8], in assay [9], in [10] and in assay [11] was inactive.

In the case of `CCC[CH2][Sn]([CH2]CCC)([CH2]CCC)[CH2]CCC`, the call in assay [1], in assay [3], in [5] and in assay [10] was inactive. The half-maximal activity concentration (AC50) in assay [2] is 5.44 µM (active); in [4] it was 3.31 µM (active); in assay [6], 7.55 µM (active); in assay [7], 19.1 µM (active); in assay [8], 5.89 µM (active); in [9] it was 0.283 µM (active). Besides, the concentration at half-maximal activity (AC50) in [11] was 14 µM (active).

Consider `Cc1cc(Cl)ccc1N`, for which the outcome in assay [1], in assay [2], in assay [3], in [4], in assay [6] and in [7] was inactive. Further, the call in assay [8], in [9], in assay [10] and in [11] was inactive. Further, the half-maximal activity concentration (AC50) in assay [5] is 41.4 µM (active) and 33 µM (active).

For the compound `Cc1cc(-c2cc(C)c(N)c(C)c2)cc(C)c1N`, the call in [1], in [2], in [4], in assay [6], in assay [7] and in [8] was inactive. Moreover, the compound was called inactive in assay [9], in [10] and in assay [11]. Further, the AC50 is 37.8 µM (active) in assay [3] and 776 nM (active) in [5].

As for `CC(C)[C@H](C(=O)OC(C#N)c1cccc(Oc2ccccc2)c1)c1ccc(OC(F)F)cc1` (stereo not given in full), the compound was classed as inactive in assay [1], in assay [2], in [3], in assay [4], in assay [5] and in assay [6]. Moreover, the result in assay [7], in assay [8], in assay [9], in [10] and in assay [11] was inactive.

Regarding `CCN(CCO)CCO`, the outcome in assay [1], in [2], in assay [3], in [4], in assay [5] and in assay [6] was inactive. The outcome in assay [7], in assay [8], in assay [9], in assay [10] and in [11] was inactive.

On to `CCOC(=O)OC1=C(c2cc(C)ccc2C)C(=O)NC12CCC(OC)CC2` (stereo not given), for which the result in [1], in assay [2], in assay [3], in [4], in assay [5] and in assay [6] was inactive. The compound was called inactive in assay [7], in assay [8], in assay [9], in assay [10] and in assay [11].

For `CC1(C)COP(Oc2ccccc2)OC1`, the result in [1], in assay [2], in assay [3], in [4], in assay [5] and in assay [6] was inactive. In addition, the outcome in assay [7], in assay [8], in assay [9], in assay [10] and in [11] was inactive.

Regarding `C=CCc1ccccc1O`, the compound was classed as inactive in [1], in assay [2], in [3], in assay [4], in assay [5] and in assay [6]. For the same compound, the call in assay [7], in assay [8], in assay [9], in assay [10] and in assay [11] was inactive.

Consider `ClCCCCl`, for which the compound was classed as inactive in assay [1], in [2], in assay [3], in assay [4], in assay [5] and in assay [6]. Moreover, the compound was called inactive in [7], in assay [8], in [9], in [10] and in assay [11].

For the compound `COc1nn(C(=O)NS(=O)(=O)c2ccccc2OC(F)(F)F)c(=O)n1C`, the result in assay [1], in assay [2], in assay [3], in assay [4], in [5] and in [6] was inactive. Also, the compound was called inactive in assay [7], in [8], in assay [9], in assay [10] and in assay [11].

In the case of `N#Cc1ccc(Cl)cc1`, the outcome in assay [1], in assay [2], in assay [3], in [4], in [5] and in [6] was inactive. In addition, the call in [7], in assay [8], in assay [9], in assay [10] and in assay [11] was inactive.

As for `O=C1C=CC(=O)c2ccccc21`, the compound was classed as inactive in [1], in assay [2], in assay [3], in assay [4], in [6] and in assay [7]. In addition, the call in assay [8], in assay [9], in [10] and in assay [11] was inactive. The concentration at half-maximal activity (AC50) in assay [5] is 652 nM (active).

Take `ClCc1ccccc1Cl`: the concentration at half-maximal activity (AC50) was 83.5 µM (active) in [1] and 50.6 µM (active) in assay [4]. The result in assay [2], in [3], in [5], in [6], in [7] and in assay [8] was inactive. The compound was classed as inactive in [9], in assay [10] and in assay [11].

With `CC(c1ccc(O)cc1)c1ccc(O)cc1`, the result in assay [1], in [2], in [3], in assay [4], in [5] and in assay [6] was inactive. Also, the compound was classed as inactive in assay [7], in assay [8], in [9], in assay [10] and in assay [11].

Consider `NC(=O)c1ccc(N)nc1`, for which the call in assay [1], in assay [2], in assay [3], in assay [4], in [5] and in assay [6] was inactive. In addition, the call in assay [7], in assay [8], in assay [9], in assay [10] and in assay [11] was inactive.

With `C=C(C)C(=O)OCC(CC)CCCC` (stereo not given), the compound was called inactive in assay [1], in assay [2], in assay [3], in assay [4], in assay [5] and in assay [6]. Also, the compound was called inactive in assay [7], in [8], in [9], in assay [10] and in [11].

As to `CCC[CH2][Sn]([Cl])([Cl])[CH2]CCC`, the AC50 in assay [1] was 0.947 µM (active); in assay [2], 0.33 µM (active); in [3], 0.721 µM (active); in [4], 0.807 µM (active); in assay [8] it was 0.316 µM (active). Moreover, the result in assay [5], in assay [6], in [7], in assay [9], in assay [10] and in assay [11] was inactive.
